From PubChem BioAssay (NCI) come the findings set out here.

About 83,000 compounds went through this panel and 20% of them were active in at least one assay; those are over-represented in the sample as a whole.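 Results are percent growth after 48 hours of single-concentration exposure. 100 means growth as in untreated cells, lower positive values show inhibition; negative values down to -100 show cell death.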 Values without a mark were called inactive. Active and inactive are the calls of the source. Rule for the calls: active = growth percent below 10; inactive = the rest.

Test systems include NCI-H23 lung; NCI-H226 lung; NCI-H322M lung; HOP-62 NSCLC; NCI-H460 lung; HOP-92 NSCLC; NCI-H522 lung; A549/ATCC NSCLC; 786-0 renal; COLO 205 colon; DU-145 prostate; K-562 leukemia; MALME-3M melanoma; MDA-MB-231 breast; RXF 393 renal; SF-268 CNS; SF-295 CNS; SF-539 CNS; UACC-257 melanoma; M14 melanoma.
Holding throughout (test): NCI-60 one-dose screen, 48 h (100 = growth as untreated, 0 = no growth, -100 = all killed)
Holding throughout (conditions): 10 µM unless noted

In the case of `COC(=O)c1c2c(c[n+]([O-])c1C)C(=O)C=C(NCc1ccccc1)C2=O`, the growth in the test with NCI-H23 lung was -39.1% (active); with NCI-H226 lung it was -90.8% (active); in the test with NCI-H322M lung, -100% (active); in the test on HOP-62 NSCLC, -95.3% (active); in the test on NCI-H460 lung, -79.8% (active); in the test on HOP-92 NSCLC, -74.5% (active). The growth in the test on NCI-H522 lung is -57.9% (active); in the test with A549/ATCC NSCLC it was -64.2% (active); in the test with 786-0 renal, -69% (active); with COLO 205 colon, -73.7% (active); with DU-145 prostate, -94.7% (active); in the test on K-562 leukemia, -29% (active). The growth in the test on MALME-3M melanoma is -100% (active); in the test with MDA-MB-231 breast, -17.7% (active); in the test on RXF 393 renal it was -94.1% (active); with SF-268 CNS, -51.6% (active); with SF-295 CNS it was -93.7% (active); in the test with SF-539 CNS, -99% (active). Moreover, the growth in the test on UACC-257 melanoma and with M14 melanoma was -92.2% (active) in each case.
As to `O=S(O)c1cc(Cl)cc(Cl)c1OCc1ccccc1`, the growth in the test with NCI-H23 lung is 101%; in the test with NCI-H226 lung, 94.5%; in the test with NCI-H322M lung it was 95.9%; in the test with HOP-62 NSCLC it was 101%; in the test on NCI-H460 lung, 101%; with HOP-92 NSCLC, 87.6%. Also, the growth was 96.2% with NCI-H522 lung; 90.2% with A549/ATCC NSCLC; 102% with 786-0 renal; 105% in the test on COLO 205 colon; 109% in the test with DU-145 prostate; 106% with K-562 leukemia. The growth with MALME-3M melanoma was 99.8%; with MDA-MB-231 breast, 107%; with RXF 393 renal, 97.3%; in the test with SF-268 CNS, 101%; with SF-295 CNS, 108%; with SF-539 CNS, 103%. The growth in the test with UACC-257 melanoma was 90.8%; in the test on M14 melanoma, 101%.
Consider `C/C(Cc1ccc(Cl)cc1)=C(\c1ccc(OCCN2CCCCCC2)cc1)c1ccc(OC(=O)c2ccccc2)cc1`, for which the growth in the test with NCI-H23 lung was 46.8%; in the test with NCI-H226 lung, 86.2%; in the test with NCI-H322M lung, 70%; in the test with HOP-62 NSCLC it was 81%; in the test on NCI-H460 lung, 3.3% (active); in the test on HOP-92 NSCLC it was -4.45% (active). Also, the growth in the test on NCI-H522 lung was 62.4%; in the test on A549/ATCC NSCLC, 54.3%; in the test with 786-0 renal, 12%; with COLO 205 colon it was 44.7%; with DU-145 prostate, 55.6%; in the test with K-562 leukemia, 1.83% (active). Moreover, the growth with MALME-3M melanoma was 11.7%; in the test on MDA-MB-231 breast, 39.7%; in the test on RXF 393 renal it was 22%; with SF-268 CNS, 37.1%; in the test on SF-295 CNS, 56%; in the test with SF-539 CNS it was 71%. The growth is 45.2% with UACC-257 melanoma and -49.8% (active) with M14 melanoma.
For `N#CC1=C(N)Oc2c(sc3c(F)cccc23)C1c1ccc([N+](=O)[O-])cc1` (stereo not given), the growth is -4.82% (active) with NCI-H23 lung; 3.23% (active) in the test with NCI-H226 lung; -24.2% (active) in the test with NCI-H322M lung; -33.4% (active) in the test with HOP-62 NSCLC; -26.8% (active) in the test with NCI-H460 lung; -47.5% (active) in the test with HOP-92 NSCLC. In addition, the growth with NCI-H522 lung is -26.3% (active); with A549/ATCC NSCLC, 4.46% (active); with 786-0 renal, -18.6% (active); in the test with COLO 205 colon, -41.7% (active); with DU-145 prostate it was 3.51% (active); in the test on K-562 leukemia, 1.99% (active). Further, the growth in the test on MALME-3M melanoma is -24.3% (active); with MDA-MB-231 breast it was -66.2% (active); in the test on RXF 393 renal, -57.3% (active); with SF-268 CNS it was -23.1% (active); in the test on SF-295 CNS it was -70.3% (active); in the test with SF-539 CNS, -79.2% (active). Also, the growth with UACC-257 melanoma was -17.2% (active); in the test on M14 melanoma it was -50.9% (active).
Take `CNC(=O)c1cc(Oc2ccc3c(c2)sc2nc(-c4ccc(Cl)c(C(F)(F)F)c4)cn23)ccn1`: the growth with NCI-H23 lung was 53%; in the test on NCI-H226 lung, 52.6%; with NCI-H322M lung it was 88.5%; in the test with HOP-62 NSCLC, 75.9%; in the test on NCI-H460 lung, 51.3%; in the test on HOP-92 NSCLC, 73.1%. Moreover, the growth in the test on NCI-H522 lung was 42.6%; with A549/ATCC NSCLC, 61%; in the test on 786-0 renal, 68.6%; in the test on COLO 205 colon it was 58.4%; with DU-145 prostate, 74%; with K-562 leukemia, 30%. Besides, the growth was 47.4% in the test on MALME-3M melanoma; 77.1% in the test with MDA-MB-231 breast; 87.1% in the test with RXF 393 renal; 73.7% in the test with SF-268 CNS; 48.5% in the test on SF-295 CNS; 64.4% in the test on SF-539 CNS. Besides, the figures for the growth with UACC-257 melanoma and in the test on M14 melanoma were 35.9% and 69.5%, respectively.
`CC(C)(C)CC(C)(C)Nc1c(-c2c(O)c3ccccc3oc2=O)nc2sc3ccccc3n12`: the growth with NCI-H23 lung is 44.1%; in the test on NCI-H226 lung it was 56.7%; in the test on NCI-H322M lung, 42.5%; in the test with HOP-62 NSCLC, 23.1%; in the test with NCI-H460 lung, 16.6%; with HOP-92 NSCLC it was 10.8%. Also, the growth is 32.8% in the test with NCI-H522 lung; 30.9% with A549/ATCC NSCLC; 35.6% with 786-0 renal; 28.7% in the test on COLO 205 colon; 53.7% in the test on DU-145 prostate; 11.8% in the test on K-562 leukemia. In addition, the growth with MALME-3M melanoma is 50.7%; in the test with MDA-MB-231 breast it was 61.9%; in the test on RXF 393 renal, 65.9%; with SF-268 CNS, 48%; in the test with SF-295 CNS, 3.5% (active); in the test with SF-539 CNS, 44%. Also, the growth in the test with UACC-257 melanoma was 38.1%; in the test with M14 melanoma it was 41.7%.
Consider `Cc1ccc(C(=O)c2ccc(CC(=O)N/N=C/c3cccc(O)c3O)n2C)cc1`, for which the growth was 45.4% in the test on NCI-H23 lung; 69.1% in the test with NCI-H226 lung; 54.4% in the test with NCI-H322M lung; 49.9% in the test on HOP-62 NSCLC; 8.65% (active) with NCI-H460 lung; 56.3% with HOP-92 NSCLC. In addition, the growth in the test with NCI-H522 lung is 48.8%; with A549/ATCC NSCLC, 58.7%; with 786-0 renal, 76.4%; in the test on COLO 205 colon it was 63%; in the test with DU-145 prostate, 49.3%; with K-562 leukemia, 30.4%. In addition, the growth in the test on MALME-3M melanoma was 58.7%; in the test on MDA-MB-231 breast it was 45.3%; in the test on RXF 393 renal, 29.7%; with SF-268 CNS, 37.2%; in the test with SF-295 CNS it was 83.5%; in the test on SF-539 CNS, 33.8%. Moreover, the growth with UACC-257 melanoma was 89.7%; in the test on M14 melanoma, 28.5%.
